Measured values taken from PubChem BioAssay (EPA / NIEHS).
Inconclusive results are not listed. Calls of active or inactive are those of the source. How the source made its calls, unless noted: active means hit-call score of the fitted dose curve at least 0.9, where 1 is the maximum; inconclusive means response in the unintended direction; inactive means score below 0.9.

How the values were obtained:
[1] = read-out: ABC Transporter (ABCB11), ABCB11 (gene 8647); assay: CLD_ABCB11_48hr: CellzDirect (CLD) Gene Expression Assay for ABC Transporter (ABCB11) at 48 hours (AID 2283697)
Procedure, shortened: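 Primary human hepatocytes from two donor preparations dosed daily for two days at multiple concentrations; 0.2% DMSO vehicle. ABCB11 mRNA at 48 h by quantitative nuclease protection assay, chemiluminescence; fitted for induction versus DMSO.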

[2] = read-out: Cytochrome P450 3A4 (Homo sapiens) (UniProt P08684); assay: CLD_CYP3A4_48hr: CellzDirect (CLD) Gene Expression Assay for xenobiotic metabolism (CYP3A4) at 48 hours (AID 2283698)
Procedure, shortened: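 Primary human hepatocytes from two donor preparations dosed daily for two days with multiple chemical concentrations, 0.2% DMSO vehicle. CYP3A4 mRNA at 48 h by quantitative nuclease protection assay, chemiluminescence, positive fit versus DMSO; cytotoxicity flagged morphologically.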

[3] = read-out: Cytochrome P450 2C9 (Homo sapiens) (UniProt P11712); assay: CLD_CYP2C9_48hr: CellzDirect (CLD) Gene Expression Assay for xenobiotic metabolism (CYP2C9) at 48 hours (AID 2283701; active means hit-call score of the fitted dose curve at least 0.9, where 1 is the maximum; inactive means score below 0.9)
Procedure, shortened: (§1)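 Primary human hepatocytes (two donor preparations) dosed daily for two days with test chemicals, 0.2% DMSO vehicle; harvested at 48 h. mRNA induction quantified by qNPA chemiluminescence, fitted for gain of signal against DMSO baseline; cytotoxicity annotated from phase-contrast morphology.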

[4] = read-out: xenobiotic metabolism (CYP1A2), CYP1A2 (gene 1544); assay: CLD_CYP1A2_48hr: CellzDirect (CLD) Gene Expression Assay for xenobiotic metabolism (CYP1A2) at 48 hours (AID 2283703)
Procedure, shortened: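 Primary human hepatocytes from two donor preparations were dosed daily for two days at multiple concentrations in 0.2% DMSO vehicle. CYP1A2 mRNA was measured at 48 hours by chemiluminescent quantitative nuclease protection assay, with gain of signal fitted versus DMSO and cytotoxicity annotated from morphology.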

[5] = read-out: Broad substrate specificity ATP-binding cassette transporter ABCG2 (Homo sapiens) (UniProt Q9UNQ0); assay: CLD_ABCG2_48hr: CellzDirect (CLD) Gene Expression Assay for ABC Transporter (ABCG2) at 48 hours (AID 2283704)
Procedure, shortened: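 Primary human hepatocytes from two donors, dosed daily for 2 days, 0.2% DMSO vehicle, several concentrations. ABCG2 mRNA at 48 h by qNPA chemiluminescence, gain fitted versus DMSO; cytotoxicity flagged by morphology.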

[6] = read-out: xenobiotic metabolism (CYP1A1), CYP1A1 (gene 1543); assay: CLD_CYP1A1_48hr: CellzDirect (CLD) Gene Expression Assay for xenobiotic metabolism (CYP1A1) at 48 hours (AID 2283705)
Procedure, shortened: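 Primary human hepatocytes from two donors dosed daily for two days at multiple concentrations, 0.2% DMSO vehicle; CYP1A1 mRNA induction at 48 h by qNPA chemiluminescence. Cytotoxicity noted by phase-contrast morphology.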

[7] = read-out: Glyceraldehyde-3-phosphate dehydrogenase (Homo sapiens) (UniProt P04406); assay: CLD_GAPDH_48hr: CellzDirect (CLD) Gene Expression Assay for Baseline Control (Glyceraldehyde 3-phosphate dehydrogenase) at 48 hours (AID 2283706);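 further: active means higher GAPDH mRNA than DMSO vehicle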
Procedure, shortened: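 Primary human hepatocytes dosed daily for two days with fresh chemical at multiple concentrations, 0.2% DMSO vehicle; GAPDH mRNA measured at 48 h by quantitative nuclease protection assay with chemiluminescence, fitted upward relative to DMSO as background control.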

[8] = read-out: glucuronosyltransferase (UGT1A1), UGT1A1 (gene 54658); assay: CLD_UGT1A1_24hr: CellzDirect (CLD) Gene Expression Assay for glucuronosyltransferase (UGT1A1) at 24 hours (AID 2283696)
Procedure, shortened: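 Primary human hepatocytes from two donor preparations were dosed (0.2% DMSO vehicle) and harvested at 24 h; UGT1A1 mRNA induction was quantified by chemiluminescent qNPA, fitted as gain relative to DMSO.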

[9] = read-out: Cytochrome P450 2B6 (Homo sapiens) (UniProt P20813); assay: CLD_CYP2B6_48hr: CellzDirect (CLD) Gene Expression Assay for xenobiotic metabolism (CYP2B6) at 48 hours (AID 2283699);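 further: actives raise transcript level above DMSO so potency reflects induction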
Procedure, shortened: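 Primary human hepatocytes dosed daily for two days over multiple concentrations, 0.2% DMSO vehicle; CYP2B6 mRNA quantified at 48 h by qNPA chemiluminescence. Induction fitted as gain of signal versus DMSO; cytotoxicity annotated by morphology.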

[10] = read-out: xenobiotic metabolism (CYP2C9), CYP2C9 (gene 1559); assay: CLD_CYP2C9_48hr: CellzDirect (CLD) Gene Expression Assay for xenobiotic metabolism (CYP1A2) at 48 hours (AID 2283701)
Procedure, shortened: as §1

Measured: AC50

Cytochrome P450 3A4 (Homo sapiens), sequence (P08684 whole entry, looked up): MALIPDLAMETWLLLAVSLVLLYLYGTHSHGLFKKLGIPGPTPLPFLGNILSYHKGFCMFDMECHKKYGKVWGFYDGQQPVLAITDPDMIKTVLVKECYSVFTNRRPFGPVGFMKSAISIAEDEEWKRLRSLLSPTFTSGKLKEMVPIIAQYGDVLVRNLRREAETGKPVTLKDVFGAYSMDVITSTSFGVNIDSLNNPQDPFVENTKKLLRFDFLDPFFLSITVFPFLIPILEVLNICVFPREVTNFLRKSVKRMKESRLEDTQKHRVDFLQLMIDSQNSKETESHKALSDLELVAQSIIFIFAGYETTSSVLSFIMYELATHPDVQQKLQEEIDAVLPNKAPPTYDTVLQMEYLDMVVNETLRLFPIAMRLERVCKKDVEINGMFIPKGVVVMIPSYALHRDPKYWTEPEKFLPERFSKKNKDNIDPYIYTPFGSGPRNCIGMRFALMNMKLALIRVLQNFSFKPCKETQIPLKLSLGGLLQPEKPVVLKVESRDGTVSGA
Glyceraldehyde-3-phosphate dehydrogenase (Homo sapiens), sequence (P04406 whole entry, looked up): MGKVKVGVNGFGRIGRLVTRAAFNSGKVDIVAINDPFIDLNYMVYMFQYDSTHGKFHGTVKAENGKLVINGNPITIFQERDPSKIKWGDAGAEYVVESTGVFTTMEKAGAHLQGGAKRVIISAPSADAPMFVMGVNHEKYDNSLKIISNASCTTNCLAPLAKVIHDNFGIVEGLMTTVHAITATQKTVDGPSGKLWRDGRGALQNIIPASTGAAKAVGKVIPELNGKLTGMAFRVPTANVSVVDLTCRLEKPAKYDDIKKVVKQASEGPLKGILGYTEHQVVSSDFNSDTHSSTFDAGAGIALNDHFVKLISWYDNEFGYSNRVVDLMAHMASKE
Broad substrate specificity ATP-binding cassette transporter ABCG2 (Homo sapiens), sequence (Q9UNQ0 whole entry, looked up): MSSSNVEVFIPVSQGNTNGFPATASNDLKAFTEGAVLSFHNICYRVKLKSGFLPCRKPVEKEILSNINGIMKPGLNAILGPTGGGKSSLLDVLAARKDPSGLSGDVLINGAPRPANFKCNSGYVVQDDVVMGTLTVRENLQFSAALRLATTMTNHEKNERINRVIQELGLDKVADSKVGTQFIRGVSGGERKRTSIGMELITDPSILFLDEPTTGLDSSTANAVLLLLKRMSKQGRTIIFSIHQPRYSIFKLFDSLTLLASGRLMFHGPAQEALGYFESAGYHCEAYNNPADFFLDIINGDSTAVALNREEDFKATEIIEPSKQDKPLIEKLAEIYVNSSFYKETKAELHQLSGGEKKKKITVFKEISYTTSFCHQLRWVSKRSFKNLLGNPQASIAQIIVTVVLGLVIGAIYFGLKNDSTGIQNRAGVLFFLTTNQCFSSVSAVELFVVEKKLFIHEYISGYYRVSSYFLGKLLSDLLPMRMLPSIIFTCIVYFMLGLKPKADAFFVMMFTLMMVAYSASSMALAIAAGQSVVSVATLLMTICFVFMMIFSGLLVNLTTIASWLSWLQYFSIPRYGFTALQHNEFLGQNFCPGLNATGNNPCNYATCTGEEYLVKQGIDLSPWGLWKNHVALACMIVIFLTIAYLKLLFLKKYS

CN(C)C(=O)Nc1cccc(C(F)(F)F)c1
inactive: [1] | [3] | [5] | [7]
active: [2] 20 µM | [4] 1.96 µM | [6] 7.21 µM

O=C(O)c1cc(Oc2ccc(C(F)(F)F)cc2Cl)ccc1[N+](=O)[O-]
inactive: [8] | [9]

COP(=O)(OC)SCn1c(=O)oc2cc(Cl)cnc21
inactive: [8] | [1] | [2] | [3] | [4] | [5] | [6]

COP(=O)(NC(C)=O)SC (stereo unspecified)
inactive: [8] | [1] | [9] | [3] | [4] | [5] | [6] | [7]

CCOP(=O)(OCC)Oc1cc(C)nc(C(C)C)n1
active: [2] 20 µM | [4] 11.6 µM
inactive: [1] | [3] | [5] | [6] | [7]

CN(C)[C@@H]1C(=O)C(C(N)=O)=C(O)[C@@]2(O)C(=O)C3=C(O)c4c(O)cccc4[C@@](C)(O)[C@H]3[C@H](O)[C@@H]12
inactive: [1] | [2] | [9] | [4] | [6] | [7]

CCOP(=S)(Oc1cnc(C(C)(C)C)nc1)OC(C)C (stereo unspecified)
active: [2] 0.383 µM | [4] 2.68 µM | [6] 3.91 µM
inactive: [1] | [3] | [5]

N#CSCSC#N
active: [6] 7.26 µM
inactive: [1] | [2] | [4] | [5] | [7]

CCOP(=O)(SC(C)CC)N1CCSC1=O (stereo unspecified)
inactive: [1] | [3] | [5]
active: [2] 5.18 µM | [4] 4.51 µM

CCOC(=O)COc1cc(-c2nn(C)c(OC(F)F)c2Cl)c(F)cc1Cl
inactive: [8] | [3] | [4]
active: [2] 4.37 µM | [9] 13.5 µM

CC(C)[C@H](C(=O)O[C@H](C#N)c1cccc(Oc2ccccc2)c1)c1ccc(Cl)cc1
inactive: [8] | [3]
active: [2] 20 µM | [9] 8.04 µM | [4] 20 µM | [6] 20 µM

Cc1cc(C2CC2)nc(Nc2ccccc2)n1
active: [9] 1.09 µM | [4] 3.97 µM
inactive: [8] | [2] | [3] | [6]

CC(C)=CC1C(C(=O)OCN2C(=O)C3=C(CCCC3)C2=O)C1(C)C (stereo unspecified)
inactive: [8] | [1] | [3] | [5] | [6] | [7]
active: [2] 0.152 µM

Nc1nc(N)nc(NC2CC2)n1
active: [6] 11.6 µM
inactive: [8] | [7]

CCCSP(=O)(OCC)Oc1ccc(Br)cc1Cl (stereo unspecified)
inactive: [1] | [3] | [5] | [6]
active: [8] 20 µM | [2] 7.57 µM | [4] 4.26 µM

CCCCOC(=O)[C@@H](C)Oc1ccc(Oc2ccc(C#N)cc2F)cc1
inactive: [8] | [1] | [3] | [4] | [5] | [6]

COc1cc(OC)nc(Sc2cccc(Cl)c2C(=O)O)n1
inactive: [1] | [3] | [4] | [5] | [7]
active: [2] 35.2 µM

CC(C1CC1)C(O)(Cn1cncn1)c1ccc(Cl)cc1 (stereo unspecified)
active: [2] 20 µM | [10] 0.0911 µM | [4] 5.01 µM
inactive: [8] | [5] | [6]

CC(Oc1cccc(Cl)c1)C(=O)O (stereo unspecified)
inactive: [8] | [4] | [5]

CC(COc1ccc(Oc2ccccc2)cc1)Oc1ccccn1 (stereo unspecified)
inactive: [1] | [3] | [5] | [6]
active: [2] 3.97 µM

CCC(=O)Nc1ccc(Cl)c(Cl)c1
inactive: [8] | [2]
active: [4] 4.67 µM | [6] 4.64 µM

CNC(=O)ON=C(C)SC
inactive: [8] | [2] | [4] | [6] | [7]

O=c1ccc(=O)[nH][nH]1
inactive: [8] | [1] | [3] | [5] | [7]

COc1cccc(C(=O)NN(C(=O)c2cc(C)cc(C)c2)C(C)(C)C)c1C
active: [8] 4.26 µM | [2] 1.42 µM | [4] 20 µM | [6] 10.1 µM
inactive: [1] | [3]

CCOP(=S)(OCC)Oc1cc(C)nc(C(C)C)n1
active: [8] 1.92 µM | [9] 1.89 µM | [4] 2.77 µM | [6] 4.2 µM

CSC1=N[C@@](C)(c2ccccc2)C(=O)N1Nc1ccccc1
inactive: [8] | [2] | [5] | [7]
active: [6] 20 µM

CCOC(=O)CC(SP(=O)(OC)OC)C(=O)OCC (stereo unspecified)
active: [2] 20 µM | [9] 20 µM
inactive: [1] | [4] | [5] | [6] | [7]

CC1=NNC(=O)N(/N=C/c2cccnc2)C1
active: [4] 8.29 µM | [6] 3.97 µM
inactive: [1] | [2] | [5] | [7]
